Measured values: the supplement of paper PMC9446081
± gives the standard deviation of the averaged measurements.

How the values were obtained:
Assay in all cases: relative enzymatic activity vs untreated control (fraction); higher = less inhibition
Conditions in all cases: 100 µM; incubation time: 2 h at 37 C
DNA gyrase = system: DNA gyrase
Description: (§1)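 In vitro enzymatic inhibition assays (ProFoldin kits) for 12 purified essential E. coli enzymes or complexes, each treated with 218 active antibacterial compounds at 100 µM for 2 h at 37°C. Read-outs were fluorescence or absorbance (phosphate detection, dye binding), converted to activity via standard curves and expressed relative to untreated DMSO controls.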

DNA helicase = DNA helicase (UniProt P0ACB1)
Sequence of DNA helicase (P0ACB1 whole entry): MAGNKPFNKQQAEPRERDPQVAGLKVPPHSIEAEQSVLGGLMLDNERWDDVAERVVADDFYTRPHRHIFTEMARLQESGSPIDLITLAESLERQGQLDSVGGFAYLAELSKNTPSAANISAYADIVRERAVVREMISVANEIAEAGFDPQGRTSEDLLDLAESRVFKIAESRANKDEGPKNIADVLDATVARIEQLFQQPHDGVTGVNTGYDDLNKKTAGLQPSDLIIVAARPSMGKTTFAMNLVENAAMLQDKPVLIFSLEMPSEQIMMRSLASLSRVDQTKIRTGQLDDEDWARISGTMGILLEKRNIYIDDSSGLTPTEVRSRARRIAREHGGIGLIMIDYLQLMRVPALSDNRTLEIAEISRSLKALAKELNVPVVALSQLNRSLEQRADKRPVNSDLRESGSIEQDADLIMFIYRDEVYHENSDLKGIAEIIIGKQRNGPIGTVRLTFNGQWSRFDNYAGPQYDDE
Description: as §1

DNA ligase = DNA ligase (UniProt B1XA82)
Sequence of DNA ligase (B1XA82 whole entry): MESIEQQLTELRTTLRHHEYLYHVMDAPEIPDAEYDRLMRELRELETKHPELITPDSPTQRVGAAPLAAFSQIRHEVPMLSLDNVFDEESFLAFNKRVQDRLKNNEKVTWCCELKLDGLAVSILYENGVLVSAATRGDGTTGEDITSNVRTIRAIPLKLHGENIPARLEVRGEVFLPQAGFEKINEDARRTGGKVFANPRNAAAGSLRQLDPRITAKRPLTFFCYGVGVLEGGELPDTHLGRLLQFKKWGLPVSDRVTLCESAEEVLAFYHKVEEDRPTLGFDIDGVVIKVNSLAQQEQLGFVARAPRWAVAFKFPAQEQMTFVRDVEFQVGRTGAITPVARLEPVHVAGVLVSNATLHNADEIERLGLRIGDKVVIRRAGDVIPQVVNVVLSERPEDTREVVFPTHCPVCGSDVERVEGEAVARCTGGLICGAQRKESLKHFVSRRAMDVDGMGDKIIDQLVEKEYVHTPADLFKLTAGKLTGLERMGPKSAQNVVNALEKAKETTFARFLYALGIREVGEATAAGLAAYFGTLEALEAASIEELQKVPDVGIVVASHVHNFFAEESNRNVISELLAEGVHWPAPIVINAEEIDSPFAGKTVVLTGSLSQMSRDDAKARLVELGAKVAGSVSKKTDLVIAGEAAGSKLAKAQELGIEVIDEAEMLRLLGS
Description: as §1

DNA polymerase = DNA polymerase (UniProt P10443)
Sequence of DNA polymerase (P10443 whole entry): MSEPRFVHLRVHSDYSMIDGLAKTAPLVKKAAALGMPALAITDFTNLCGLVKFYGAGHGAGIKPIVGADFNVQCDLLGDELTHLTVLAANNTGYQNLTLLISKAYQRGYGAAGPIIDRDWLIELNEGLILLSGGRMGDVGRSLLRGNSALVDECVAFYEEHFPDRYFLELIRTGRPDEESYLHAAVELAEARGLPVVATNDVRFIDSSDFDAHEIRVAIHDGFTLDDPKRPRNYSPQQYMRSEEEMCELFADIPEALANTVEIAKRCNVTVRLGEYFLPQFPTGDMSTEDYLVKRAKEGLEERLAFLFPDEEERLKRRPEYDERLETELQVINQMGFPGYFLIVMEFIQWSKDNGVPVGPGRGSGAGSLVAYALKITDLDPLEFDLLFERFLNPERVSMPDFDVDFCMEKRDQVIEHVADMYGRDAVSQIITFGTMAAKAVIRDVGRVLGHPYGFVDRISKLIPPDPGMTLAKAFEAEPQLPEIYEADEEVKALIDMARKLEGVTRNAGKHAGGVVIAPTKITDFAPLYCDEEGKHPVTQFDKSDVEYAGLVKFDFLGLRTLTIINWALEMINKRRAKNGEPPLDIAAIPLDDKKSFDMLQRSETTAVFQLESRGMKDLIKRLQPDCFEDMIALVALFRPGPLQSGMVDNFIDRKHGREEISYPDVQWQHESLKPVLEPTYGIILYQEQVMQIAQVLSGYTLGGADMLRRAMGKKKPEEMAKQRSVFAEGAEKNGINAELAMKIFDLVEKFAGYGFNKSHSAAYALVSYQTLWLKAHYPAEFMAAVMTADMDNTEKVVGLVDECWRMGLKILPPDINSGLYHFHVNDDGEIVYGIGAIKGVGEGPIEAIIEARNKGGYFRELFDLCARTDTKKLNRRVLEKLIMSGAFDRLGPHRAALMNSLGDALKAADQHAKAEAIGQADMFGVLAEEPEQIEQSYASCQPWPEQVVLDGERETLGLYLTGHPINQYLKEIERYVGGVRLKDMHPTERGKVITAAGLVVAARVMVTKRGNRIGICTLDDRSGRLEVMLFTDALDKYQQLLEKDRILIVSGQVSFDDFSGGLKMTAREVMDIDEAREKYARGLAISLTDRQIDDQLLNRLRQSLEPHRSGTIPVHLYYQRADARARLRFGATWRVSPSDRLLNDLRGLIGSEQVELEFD
Description: as §1

DNA primase = DNA primase (UniProt P0ABS7)
Sequence of DNA primase (P0ABS7 whole entry): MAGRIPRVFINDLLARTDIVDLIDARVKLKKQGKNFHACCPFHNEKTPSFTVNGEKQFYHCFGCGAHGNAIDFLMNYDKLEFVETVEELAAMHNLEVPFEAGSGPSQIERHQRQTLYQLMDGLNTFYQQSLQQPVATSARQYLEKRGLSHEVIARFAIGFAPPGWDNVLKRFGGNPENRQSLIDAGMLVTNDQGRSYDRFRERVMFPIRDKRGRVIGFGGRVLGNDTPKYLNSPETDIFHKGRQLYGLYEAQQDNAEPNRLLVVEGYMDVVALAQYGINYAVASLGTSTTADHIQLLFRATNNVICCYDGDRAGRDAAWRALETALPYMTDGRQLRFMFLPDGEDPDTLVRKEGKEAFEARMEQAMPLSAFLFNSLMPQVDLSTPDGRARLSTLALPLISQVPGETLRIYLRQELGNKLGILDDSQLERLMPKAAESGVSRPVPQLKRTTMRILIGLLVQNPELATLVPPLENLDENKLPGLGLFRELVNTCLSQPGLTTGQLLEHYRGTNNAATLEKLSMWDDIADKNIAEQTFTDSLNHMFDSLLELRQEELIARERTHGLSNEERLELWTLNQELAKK
Description: as §1

GlmU = GlmU (UniProt A7ZTU1)
Sequence of GlmU (A7ZTU1 whole entry, looked up): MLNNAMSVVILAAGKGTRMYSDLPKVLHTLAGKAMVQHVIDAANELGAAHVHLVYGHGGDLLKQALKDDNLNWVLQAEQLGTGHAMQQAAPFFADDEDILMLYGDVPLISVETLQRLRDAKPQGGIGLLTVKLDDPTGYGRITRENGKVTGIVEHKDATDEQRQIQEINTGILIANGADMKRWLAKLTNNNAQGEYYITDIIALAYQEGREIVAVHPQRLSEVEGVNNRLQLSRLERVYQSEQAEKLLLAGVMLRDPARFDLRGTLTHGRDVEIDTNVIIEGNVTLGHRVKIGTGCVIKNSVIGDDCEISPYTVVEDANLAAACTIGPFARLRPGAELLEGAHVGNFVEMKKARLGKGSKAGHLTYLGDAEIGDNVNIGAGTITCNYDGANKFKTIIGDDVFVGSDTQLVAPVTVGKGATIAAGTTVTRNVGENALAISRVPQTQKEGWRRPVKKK
Description: as §1

Guanlyate kinase = Guanlyate kinase (UniProt Q0TBG1)
Sequence of Guanlyate kinase (Q0TBG1 whole entry): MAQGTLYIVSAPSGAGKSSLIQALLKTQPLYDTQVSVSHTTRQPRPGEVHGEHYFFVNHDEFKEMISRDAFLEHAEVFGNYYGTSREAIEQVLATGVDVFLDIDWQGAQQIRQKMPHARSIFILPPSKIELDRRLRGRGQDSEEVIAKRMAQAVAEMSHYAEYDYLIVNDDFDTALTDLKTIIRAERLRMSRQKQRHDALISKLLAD
Description: as §1

MurA = MurA (UniProt Q3YX52)
Sequence of MurA (Q3YX52 whole entry): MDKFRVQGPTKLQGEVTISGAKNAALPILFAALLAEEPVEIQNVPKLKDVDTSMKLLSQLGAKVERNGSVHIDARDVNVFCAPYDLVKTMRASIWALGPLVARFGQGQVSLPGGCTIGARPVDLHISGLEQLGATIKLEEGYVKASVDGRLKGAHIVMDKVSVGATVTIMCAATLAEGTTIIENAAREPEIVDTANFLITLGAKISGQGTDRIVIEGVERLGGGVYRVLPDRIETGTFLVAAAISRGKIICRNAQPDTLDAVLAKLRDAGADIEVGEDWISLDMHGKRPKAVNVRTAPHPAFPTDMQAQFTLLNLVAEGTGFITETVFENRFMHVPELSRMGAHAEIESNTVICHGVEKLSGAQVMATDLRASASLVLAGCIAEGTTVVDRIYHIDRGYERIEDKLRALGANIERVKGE
Description: as §1

MurD = target: T1, MurD (UniProt P14900)
T1 sequence (whole entry): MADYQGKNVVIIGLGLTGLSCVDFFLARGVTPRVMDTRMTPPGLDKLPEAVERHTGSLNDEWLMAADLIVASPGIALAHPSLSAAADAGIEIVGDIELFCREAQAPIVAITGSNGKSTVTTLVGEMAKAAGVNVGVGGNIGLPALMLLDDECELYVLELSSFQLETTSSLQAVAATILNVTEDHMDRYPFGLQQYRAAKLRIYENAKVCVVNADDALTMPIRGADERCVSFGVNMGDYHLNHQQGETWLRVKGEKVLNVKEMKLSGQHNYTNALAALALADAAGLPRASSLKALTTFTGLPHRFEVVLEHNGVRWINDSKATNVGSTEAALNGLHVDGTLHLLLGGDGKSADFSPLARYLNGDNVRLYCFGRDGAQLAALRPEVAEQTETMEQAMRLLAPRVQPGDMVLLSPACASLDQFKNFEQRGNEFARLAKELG
Description: as §1

MurF = target: T2, MurF (UniProt P11880)
T2 sequence (whole entry): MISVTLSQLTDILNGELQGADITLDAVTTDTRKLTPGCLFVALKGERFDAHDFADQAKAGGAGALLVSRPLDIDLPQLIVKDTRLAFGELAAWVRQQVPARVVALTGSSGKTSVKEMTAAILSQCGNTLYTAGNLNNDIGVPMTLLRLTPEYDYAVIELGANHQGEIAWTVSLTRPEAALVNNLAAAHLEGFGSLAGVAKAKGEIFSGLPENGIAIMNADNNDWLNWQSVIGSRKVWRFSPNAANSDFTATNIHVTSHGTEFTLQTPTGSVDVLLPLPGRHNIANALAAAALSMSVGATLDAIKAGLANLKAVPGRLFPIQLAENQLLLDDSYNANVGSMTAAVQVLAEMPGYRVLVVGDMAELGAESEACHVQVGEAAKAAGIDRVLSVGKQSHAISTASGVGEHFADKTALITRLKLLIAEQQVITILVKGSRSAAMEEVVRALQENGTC
Description: as §1

RNA polymerase = system: RNA polymerase
Description: as §1

Row | SMILES | relative enzymatic activity (DNA gyrase) | relative enzymatic activity (DNA helicase) | relative enzymatic activity (DNA ligase) | relative enzymatic activity (DNA polymerase) | relative enzymatic activity (DNA primase) | relative enzymatic activity (GlmU) | relative enzymatic activity (Guanlyate kinase) | relative enzymatic activity (MurA) | relative enzymatic activity (MurD) | relative enzymatic activity (MurF) | relative enzymatic activity (RNA polymerase)
1 | C=C1c2cccc(O)c2C(=O)C2=C(O)C3(O)C(=O)C(C(N)=O)=C(O)C(N(C)C)C3C(O)C12.Cl (stereo not drawn) | 0.0714 ± 0.1 | 0.143 ± 0.031 | 0.963 ± 0.19 | 0.187 ± 0.022 | 0.399 ± 0.077 | 1 ± 0.011 | 0.376 ± 0.018 | 0.0701 ± 0.026 | 0.62 ± 0.43 | 0.937 ± 0.28 | 0.052 ± 0.025
2 | NCC1OC(OC2C(N)CC(N)C(OC3OC(CO)C(O)C(N)C3O)C2O)C(N)CC1O (stereo not drawn) | 1.2 ± 0.12 | 0.45 ± 0.37 | 1.02 ± 0.084 | 1.33 ± 0.47 | 0.71 ± 0.18 | 0.979 ± 0.048 | 1 ± 0.013 | 0.82 ± 0.12 | 0.611 ± 0.4 | 0.932 ± 0.15 | 0.809 ± 0.04
3 | CO/N=C(\C(=O)N[C@@H]1C(=O)N2C(C(=O)O)=C(C[N+]3(C)CCCC3)CS[C@H]12)c1csc(N)n1 | 0.284 ± 0.099 | 0.202 ± 0.28 | 1.11 ± 0.05 | 1.12 ± 0.18 | 0.722 ± 0.012 | 0.943 ± 0.023 | 1.06 ± 0.074 | 0.144 ± 0.026 | 0.591 ± 0.42 | 1.15 ± 0.066 | 0.575 ± 0.11
4 | CC1CCC2(C)C(C=O)=CCCC2C1(C)CC1OC(O)C(=O)C12CO2 (stereo not drawn) | 0.075 ± 0.11 | 0.688 ± 0.45 | 1.12 ± 0.035 | 1.15 ± 0.2 | 0.89 ± 0.017 | 1.008 ± 0.0078 | 0.956 ± 0.024 | 0.662 ± 0.12 | 0.612 ± 0.41 | 0.577 ± 0.81 | 1.06 ± 0.13
5 | CCCC[P+](CCCC)(CCCC)Cc1ccc(NC(=O)[C@@H](Cc2ccc3ccccc3c2)N=C(NC2CCCCC2)NC2CCCCC2)cc1 | 0.0368 ± 0.052 | 0.0252 ± 0.0031 | 0.897 ± 0.14 | 0.636 ± 0.1 | 0.576 ± 0.037 | 0.139 ± 0.0022 | 0.245 ± 0.019 | 0.0381 ± 0.0081 | 0.092 ± 0.023 | 0.108 ± 0.018 | 0.2596 ± 0.002
6 | N[C@H]1CCN(c2nc3c(cc2F)c(=O)c(C(=O)O)cn3-c2ccc(F)cc2F)C1 | 0.206 ± 0.29 | 0.461 ± 0.041 | 0.91 ± 0.23 | 1.17 ± 0.24 | 0.774 ± 0.035 | 0.955 ± 0.026 | 0.852 ± 0.12 | 0.521 ± 0.22 | 0.586 ± 0.39 | 0.924 ± 0.25 | 0.929 ± 0.12
7 | Cc1cc(C2CCCCC2)n(O)c(=O)c1.NCCO | 1.114 ± 0.0086 | 0.546 ± 0.12 | 1.28 ± 0.12 | 1.29 ± 0.34 | 0.751 ± 0.22 | 1.12 ± 0.0031 | 1.05 ± 0.04 | 0.975 ± 0.045 | 0.678 ± 0.45 | 1.02 ± 0.2 | 0.8877 ± 0.0077
8 | CC[C@H](C)C[C@H](C)CCCCCCCCC(=O)N[C@H]1C[C@@H](O)[C@@H](NCCN)NC(=O)[C@@H]2[C@@H](O)CCN2C(=O)[C@H]([C@H](O)CCN)NC(=O)[C@H]([C@H](O)[C@@H](O)c2ccc(O)cc2)NC(=O)[C@@H]2C[C@@H](O)CN2C(=O)[C@H]([C@@H](C)O)NC1=O | 0.131 ± 0.067 | 0.0208 ± 0.022 | 0.699 ± 0.13 | 0.2437 ± 0.00079 | 0.766 ± 0.017 | 1.03 ± 0.013 | 1.09 ± 0.022 | 0.522 ± 0.47 | 0.706 ± 0.5 | 1.39 ± 0.62 | 0.408 ± 0.013
9 | Nc1nc(/C(=N/O)C(=O)N[C@@H]2C(=O)N3C(C(=O)O)=C(/C=C4\CCN([C@@H]5CCNC5)C4=O)CS[C@H]23)ns1 | 0.279 ± 0.18 | 0.389 ± 0.35 | 0.901 ± 0.11 | 1.08 ± 0.3 | 0.816 ± 0.035 | 0.83 ± 0.021 | 0.881 ± 0.12 | 0.0852 ± 0.03 | 0.57 ± 0.38 | 1.1 ± 0.069 | 0.561 ± 0.045
10 | CN(C)[C@@H]1C(=O)[C@@H](C(N)=O)C(=O)[C@@]2(O)C(=O)[C@H]3C(=O)c4c(O)ccc(Cl)c4[C@@H](O)[C@H]3C[C@@H]12 | 1.05 ± 0.19 | 0.508 ± 0.1 | 0.858 ± 0.066 | 1.17 ± 0.28 | 0.754 ± 0.018 | 1.02 ± 0.063 | 0.831 ± 0.16 | 0.336 ± 0.14 | 0.621 ± 0.42 | 0.975 ± 0.23 | 0.749 ± 0.19
11 | COc1c(N2CC3CCCNC3C2)c(F)cc2c(=O)c(C(=O)O)cn(C3CC3)c12.Cl (stereo not drawn) | 0.0344 ± 0.049 | 0.559 ± 0.16 | 1.22 ± 0.1 | 1.13 ± 0.18 | 0.682 ± 0.17 | 0.986 ± 0.039 | 0.825 ± 0.096 | 0.795 ± 0.041 | 0.597 ± 0.41 | 0.94 ± 0.19 | 0.868 ± 0.083
12 | COc1ccc2c(c1OC)C(=O)OC2C1c2c(cc3c(c2OC)OCO3)CCN1C.Cl (stereo not drawn) | 0.0862 ± 0.019 | 0.249 ± 0.016 | 1.11 ± 0.17 | 1.36 ± 0.47 | 0.947 ± 0.42 | 1.123 ± 0.0013 | 1.12 ± 0.066 | 0.417 ± 0.096 | 0.684 ± 0.53 | 0.967 ± 0.19 | 0.914 ± 0.045
13 | Cl.N=C(N)n1cccn1 | 0.0897 ± 0.13 | 0.649 ± 0.3 | 1.13 ± 0.067 | 1.15 ± 0.22 | 0.868 ± 0.027 | 1.014 ± 0.0039 | 0.902 ± 0.2 | 0.813 ± 0.052 | 0.613 ± 0.43 | 0.939 ± 0.23 | 0.787 ± 0.012
14 | CO/N=C1\CN(c2nc3c(cc2F)c(=O)c(C(=O)O)cn3C2CC2)C[C@@H]1CN | 0.0916 ± 0.13 | 0.4747 ± 0.0033 | 0.891 ± 0.14 | 0.53 ± 0.72 | 0.751 ± 0.05 | 0.979 ± 0.019 | 0.738 ± 0.26 | 0.631 ± 0.21 | 0.572 ± 0.38 | 0.964 ± 0.17 | 0.807 ± 0.074
15 | CCn1cc(C(=O)O)c(=O)c2cc(F)c(N3CCN(C(=S)Nc4cc(C(F)(F)F)ccc4Cl)CC3)cc21 | 0.0352 ± 0.05 | 0.303 ± 0.029 | 0.85 ± 0.036 | 0.51 ± 0.72 | 1.49 ± 0.75 | 1.03 ± 0.024 | 0.915 ± 0.081 | 0.654 ± 0.18 | 0.629 ± 0.41 | 0.996 ± 0.24 | 1.17 ± 0.075
16 | CN(C)c1ccc(O)c2c1CC1CC3C(N(C)C)C(O)=C(C(N)=O)C(=O)C3(O)C(O)=C1C2=O.Cl (stereo not drawn) | 0.541 ± 0.071 | 0.129 ± 0.0081 | 0.831 ± 0.21 | 0.908 ± 0.4 | 0.4515 ± 0.0044 | 0.955 ± 0.066 | 0.577 ± 0.027 | 0.0902 ± 0.0036 | 0.602 ± 0.4 | 0.939 ± 0.18 | 0.184 ± 0.083
17 | CN(C)c1cc(CNCC(C)(C)C)c(O)c2c1C[C@H]1C[C@H]3[C@H](N(C)C)C(=O)[C@H](C(N)=O)C(=O)[C@@]3(O)C(=O)[C@@H]1C2=O | 0.256 ± 0.0049 | 0.355 ± 0.04 | 0.862 ± 0.018 | 1.09 ± 0.3 | 0.671 ± 0.07 | 0.9877 ± 0.0037 | 0.49613 ± 0.0003 | 0.133 ± 0.025 | 0.578 ± 0.38 | 1.23 ± 0.068 | 0.289 ± 0.1
18 | CC[C@H]1OC(=O)[C@H](C)[C@@H](O[C@H]2C[C@@](C)(OC)[C@@H](O)[C@H](C)O2)[C@H](C)[C@@H](O[C@@H]2O[C@H](C)C[C@H](N(C)C)[C@H]2O)[C@](C)(O)C[C@@H](C)CN(C)[C@H](C)[C@@H](O)[C@]1(C)O | 0.608 ± 0.34 | 0.527 ± 0.072 | 0.871 ± 0.086 | 1.04 ± 0.12 | 0.836 ± 0.027 | 0.99 ± 0.031 | 0.865 ± 0.079 | 0.746 ± 0.079 | 0.58 ± 0.37 | 0.95 ± 0.23 | 0.897 ± 0.19
